From PubChem BioAssay AID2129 (The Scripps Research Institute Molecular Screening Center, 2009) come the findings set out here.

About 2,200 (0.69%) of roughly 320,000 compounds were called active. The sample holds actives, similar compounds and a random draw of the others, so the mix is not that of the screen.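 Rule for the calls: active = inhibition above the mean of all tested compounds plus 3 SD, cutoff set per campaign (cut at about 30% in these data); inactive = the rest.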

Chain of Bcl-2-like protein 1 (Homo sapiens) (Q07817 whole entry, looked up): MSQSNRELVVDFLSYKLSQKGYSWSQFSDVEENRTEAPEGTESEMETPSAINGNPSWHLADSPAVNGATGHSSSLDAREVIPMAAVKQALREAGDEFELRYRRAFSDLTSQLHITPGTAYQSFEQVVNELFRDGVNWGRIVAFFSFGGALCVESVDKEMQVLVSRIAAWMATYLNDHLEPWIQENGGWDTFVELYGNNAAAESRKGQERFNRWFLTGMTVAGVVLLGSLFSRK

The experiment addresses Bcl-2-like protein 1 (Homo sapiens) (UniProt Q07817). Nature of the experiment: inhibitors of human Bcl-xL, primary screen, biochemical, fluorescence polarization, HTS (AID 2129).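 Note: 0% = DMSO wells and 100% = unlabeled Bim-BH3 peptide competitor; inhibitors lower millipolarization by displacing the labeled peptide.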 Conditions: GST-Bcl-xL / FITC-Bim BH3 peptide fluorescence polarization; at 10.9 µM; active compounds read high. On the technique in general: Fluorescence polarisation rises when a labelled molecule tumbles more slowly, as on binding a larger partner.
Turning to `Cc1c(Nc2cc(N3CCCC(C)C3)c3nonc3c2[N+](=O)[O-])c(=O)n(-c2ccccc2)n1C` (stereo not given), the inhibition (in general, the change of the read-out against control, counted positive when it falls) was -1.91% (inactive). The result for `CC1(OC(=O)CCc2ccccc2)C(=O)C=C2C=C(c3ccc(C#N)cc3)N(CCc3ccccn3)C=C2C1=O` (stereo not given) reads 25.8% (inactive); that for `CNC(=S)NNC(=O)c1oc2nc(-c3ccccc3)cc(-c3ccco3)c2c1N`, 30.6% (active). In the case of `O=[N+]([O-])c1ccc(N2CCNCC2)cc1NCc1cccnc1` it was -23.7% (inactive); in that of `CCCOc1ccc(C2c3c(oc4cc(C)c(C)cc4c3=O)C(=O)N2CCCN2CCOCC2)cc1` (stereo not given), 11.6% (inactive); in that of `O=C(NCc1ccccn1)Nc1ccc(Cl)cc1`, 1.5% (inactive).

Turning to `O=C(NCCc1ccc(C(F)(F)F)cc1)c1ccc2c(c1)OCO2`, the inhibition is 2.41% (inactive). In the case of `Cc1ccc(C(=O)N/N=C/c2cccc3ccccc23)cn1` it was 0.59% (inactive); in that of `Cc1nnsc1S(=O)(=O)Cc1ccccc1Cl`, 1.84% (inactive).

In the case of `COc1ccc(C(=O)N(CCN2CCOCC2)CC(=O)NC2CCCC2)cc1OC`, the inhibition is -2.67% (inactive). As for `Cc1ccc(/C=N/NC(=O)COc2ccccc2-c2ccccc2)cc1`, the inhibition is 68.1% (active). On to `CC(C)(C)c1ccc(/C=C2\Oc3c(ccc(O)c3CN3CCN(CCO)CC3)C2=O)cc1`, for which the inhibition was 53.5% (active).

Consider `Cn1c2c(c(=O)n(C)c1=O)C1c3ccccc3OCC1C(C)(C)O2` (stereo not given), for which the inhibition is 3.9% (inactive).

Regarding `COCCNc1nc2nonc2nc1N(C)Cc1ccc(C)cc1`, the inhibition was 0.5% (inactive). On to `Cc1c(-c2ccccc2)cn2c1-c1ccc(C)n1CC2`, for which the inhibition was 31.6% (active). As for `C=CCOc1cccc(C2C(C(=O)c3ccc(C)o3)=C(O)C(=O)N2c2nnc(C)s2)c1` (stereo not given), the inhibition was 88.7% (active). In the case of `Cc1ccc(S(=O)(=O)CC(=O)NC(C)c2ccccc2)cc1` (stereo not given) it was -0.31% (inactive). As for `O=C(Nc1cc(S(=O)(=O)N2CCOCC2)ccc1OCC(F)(F)F)c1ccc(N2CCCC2=O)cc1`, the inhibition was -2.38% (inactive). In the case of `O=C(c1ccc(Cl)cc1)N1N=C(c2ccccn2)CC1(O)C(F)(F)F` (stereo not given) it was -13% (inactive).

Regarding `CC(C)c1ccc(NC(=S)NNc2ccc(Cl)c(C(=O)O)c2)cc1`, the inhibition is 115% (active). In the case of `Cc1ccnc(NC(=O)CNC(=O)c2ccccc2)c1` it was -1.9% (inactive); in that of `Cc1ccc(C(=O)N2CCCC2)c(F)c1F`, 8.05% (inactive); in that of `CCc1c(-c2ccccc2)nc(N)c(C#N)c1-c1cccs1`, 6.16% (inactive). In the case of `Cc1ccc(CNC(=O)CC(NC(=O)c2ccccc2)c2ccccc2)cc1` (stereo not given), the inhibition was -7.73% (inactive). The result for `Cc1noc(C)c1C(=O)NCC1COc2ccccc2O1` (stereo not given) reads -7.18% (inactive); that for `O=C(C1CCN(S(=O)(=O)c2ccc(Br)s2)CC1)N1CCN(C2CCCCC2)CC1`, 3.57% (inactive); that for `Cc1ccc(C2Nc3cccc4cccc(c34)N2)cc1`, 31.7% (active). As for `O=C(COC(=O)c1cccc(Br)c1)Nc1cccc2c1C(=O)c1ccccc1C2=O`, the inhibition was 13.1% (inactive). For the compound `CC/C(C)=N/Nc1nc2sc3c(c2c(=O)[nH]1)CC(C)(C)OC3`, the inhibition was 67.3% (active). The result for `COc1cccc(NC(=S)N(CCc2c(C)[nH]c3ccccc23)Cc2ccco2)c1` reads -0.26% (inactive); that for `O=[N+]([O-])c1ccc(F)cc1Oc1nc(-c2cccnc2)nc2ccccc12`, 3.63% (inactive). In the case of `CN(C(=O)COC(=O)CCCc1c[nH]c2ccccc12)c1c(N)n(Cc2ccccc2)c(=O)[nH]c1=O` it was -5.75% (inactive); in that of `Cc1cc(N2CCN(S(=O)(=O)c3ccc(C)c(C)c3)CC2)c2ccccc2n1`, 1.43% (inactive); in that of `CCOC(=O)c1c(-c2ccccc2)oc2cc(Br)c(O)c(C=O)c12`, 11.5% (inactive). The result for `Cc1cccn2c(=O)c3cc(C#N)c(=NC(=O)c4cccnc4)n(CC4CCCO4)c3nc12` (stereo not given) reads 47.4% (active); that for `Cc1ccc(NS(=O)(=O)c2ccc3c(c2)NC(=O)CO3)cc1`, 0.04% (inactive); that for `COCCNc1nnc(SCC(=O)NNC(=O)c2ccco2)s1`, 4.35% (inactive).

For `COc1ccc(C2=CC(c3cccc(OC)c3)n3nnnc3N2)cc1` (stereo not given), the inhibition was 29.1% (inactive). `O=C(Oc1cccc(O)c1)C1CCCCC1`: the inhibition was 1.38% (inactive). The result for `c1ccc(CSc2nnc(-c3ccco3)c(-c3ccco3)n2)cc1` reads 33.4% (active); that for `CC(C)(C)c1cc2cccnc2n1Cc1cccc(F)c1`, 7.39% (inactive). In the case of `Cc1ccc2nc(SCC(=O)N3CC(C)OC(C)C3)nc(=O)n2c1` (stereo not given), the inhibition was 5.27% (inactive).

In the case of `Cc1cc(C)c(/C=C2\C(=O)Nc3ccccc32)[nH]1`, the inhibition was 163% (active). In the case of `CC(=O)n1c(C=Nc2ccccc2)c(O)c2ccccc21` it was -15.2% (inactive). In the case of `CCOC(=O)N1CCN(S(=O)(=O)c2cc(Br)cc3c2N(C(=O)C2CC2)CC3)CC1` it was -4.43% (inactive). Regarding `COC1=C(N2CCOCC2)C(=O)c2ccccc2C1=O`, the inhibition was 1.64% (inactive).

As to `Cc1ccc(C)c(N2CCN(C(=O)CCCn3c(=O)c4cccn4c4cccnc43)CC2)c1`, the inhibition is 1.63% (inactive). Take `O=C(CNC(=O)c1ccc(F)cc1)c1ccccc1`: the inhibition was -1.14% (inactive). The result for `CCOC(=O)C1=C(O)/C(=C/c2ccc(OCC(=O)Nc3ccc(C)cc3)cc2)N=C1C` reads -2.9% (inactive); that for `O=c1cc(CO)oc(C(Nc2cccc(C(F)(F)F)c2)c2ccccn2)c1O` (stereo not given), 33.9% (active). In the case of `CC(=O)C1(C)N(O)C(C)(C)C(c2cccs2)=[N+]1[O-]` (stereo not given) it was 6.8% (inactive). The result for `Cc1ccc(S(=O)(=O)N(Cc2ccc(Cl)cc2)c2ccccc2C(=O)NCc2cccnc2)cc1` reads 0.59% (inactive); that for `O=C(Cn1cnc2ccccc21)Nc1ccccc1-c1ccccc1`, 7.35% (inactive).

On to `Cc1cc(S(=O)(=O)NCc2ccccn2)c(Cl)cc1Cl`, for which the inhibition is 4.73% (inactive).

Turning to `NC(=O)CC(NC(=O)Cc1cccc2ccccc12)c1ccc(NCc2cc(F)ccc2F)c([N+](=O)[O-])c1` (stereo not given), the inhibition was -3.93% (inactive).

On to `CC1(C)CCc2nc(SCc3ccccc3)c(C#N)cc2C1`, for which the inhibition was 4.14% (inactive). In the case of `O=C(CNC(=O)c1ccccc1F)c1ccc(Br)cc1` it was -3.61% (inactive). The result for `CCOCCCNC(=O)C(NC(=O)CNC(=O)c1ccccc1)c1ccc(OC)cc1` (stereo not given) reads 3.02% (inactive); that for `Cc1ccc(/C=C(\C#N)C(=O)Nc2cccc3ncccc23)o1`, 102% (active).

In the case of `CC(C)(C)C1CCc2c(sc3nc(SCC(N)=O)nc(N)c23)C1` (stereo not given), the inhibition was 0.88% (inactive). As to `Cc1ccc(NC(=O)C2CC2c2ccccc2)cc1` (stereo not given), the inhibition is 2.22% (inactive). Consider `Cn1c(C(=O)N2CCCC(C(=O)NCc3ccccc3)C2)cc2sccc21` (stereo not given), for which the inhibition was 3.21% (inactive). The result for `COc1ccc(Cc2nnc(SCC(=O)c3cccc([N+](=O)[O-])c3)n2C)cc1` reads 3.55% (inactive); that for `Cc1nn(C(=O)c2ccoc2C)c(N)c1-c1ccccc1`, 173% (active); that for `O=C1CCC(=O)N1c1ccc(NCCc2ccccc2F)c([N+](=O)[O-])c1`, 4.81% (inactive). For `NC(=O)c1ccc(Nc2ccc3c(c2)CCC3)c([N+](=O)[O-])c1`, the inhibition is 2.16% (inactive). Take `Fc1c(F)c(C(F)(F)F)c(F)c(F)c1N1CCN(c2ccc3nnc(C(F)(F)F)n3n2)CC1`: the inhibition is 3.95% (inactive). Turning to `COc1ccc(NC(=O)CN(C)C(=O)c2cc(-c3ccc(C)o3)nc3ccccc23)cc1`, the inhibition is 1.46% (inactive).

In the case of `Cc1ccc2[nH]c(C(=O)O)c(NC(=O)c3ccccc3[N+](=O)[O-])c2c1`, the inhibition is 3.72% (inactive). With `Oc1ccc(-c2onc3ccc(Cl)cc23)cc1`, the inhibition is 3.11% (inactive). In the case of `O=C1c2ccccc2C(=O)c2c1cccc2N1CCN(C/C=C/c2ccccc2)CC1` it was 20.9% (inactive).

As for `COc1ccc(C(=O)NCC(c2ccco2)N2CCc3ccccc32)cc1OC` (stereo not given), the inhibition was 3.87% (inactive). For `O=C(/C(=C/c1cccc(Cl)c1)c1nc2ccccc2[nH]1)c1ccccc1`, the inhibition was -0.83% (inactive). `O=C(C[n+]1cc(Br)cc2ccccc21)c1ccc(F)cc1`: the inhibition was 62.8% (active). In the case of `O=C(NCc1cc(C(F)(F)F)cc(C(F)(F)F)c1)C1CC(c2cccc(F)c2)=NO1` (stereo not given) it was 1.88% (inactive); in that of `Cc1ccc(CNC(=O)C(=O)c2cn(CC(=O)N3CCCC3)c3ccccc23)cc1`, 5.15% (inactive); in that of `Cc1nn(-c2ccc([N+](=O)[O-])cc2)c(N)c1-c1ccccc1`, -20.3% (inactive). `CCN(CC)c1ccc(C(=O)Nn2c(C)nc3ccccc3c2=O)cc1`: the inhibition was 5.43% (inactive). In the case of `O=C(CSC(=S)N1CCCCC1)c1c(F)cccc1F` it was 3.52% (inactive); in that of `CCOc1cc(NC(=S)NCCCOC)c(OCC)cc1NC(=O)c1ccco1`, 1.13% (inactive); in that of `COc1ccc2[nH]c(C)c(CCN(Cc3cccs3)C(=S)Nc3ccccc3OC)c2c1`, 59.5% (active). In the case of `CCOC(=O)c1c(C)oc2cc(Sc3ccccc3)c(O)c(O)c12`, the inhibition is 39% (active). The result for `Cc1ccc(SCC(=O)NNC(=O)c2ccc(S(C)(=O)=O)cc2)cc1` reads 1.39% (inactive); that for `CCOC(=O)c1cc(C#N)c(N2CCCCC2)nc1-c1ccccc1`, -1.67% (inactive). In the case of `Cc1c(NC(=S)NC(=O)CCc2ccccc2)c(=O)n(-c2ccccc2)n1C` it was 1.79% (inactive); in that of `CC(=O)C1=C(C)NC(C)=C(C(C)=O)C1c1cn(-c2ccccc2)nc1-c1cccs1`, -1.97% (inactive); in that of `Cc1cccc(C)c1N1C(=O)CN(Cc2ccccc2)C1=S`, 5.52% (inactive).

With `COc1ccc(S(=O)(=O)N(C)CC(=O)NCCCN2CCOCC2)cc1Cl`, the inhibition was -0.96% (inactive). The result for `NS(=O)(=O)c1ccc(NC(=O)COC(=O)c2c3c(nc4ccccc24)/C(=C\c2ccc4c(c2)OCO4)CCC3)cc1` reads 34.1% (active); that for `CC(=O)c1ccc(-c2ccc(Cn3c(C)nc4cc(N)c(C)nc43)cc2)cc1`, -0.35% (inactive).
